# Assays:
# Test in all cases: DAPPL (digital affinity profiling via proximity ligation, sequencing); 10 mM Tris-HCl pH 7.5, 50 mM NaCl, 1 mM DTT, 4% glycerol, room temperature, 30 min; GST-TFs on glutathione beads, 16-mer random dsDNA library, 0.1% formaldehyde crosslink after washing; high values mean tight binding
# FLI1 = biological target: T1, FLI1 (Homo sapiens, UniProt Q01543 1-452); conditions: protein: recombinant; tags: N-terminal GST; dsDNA, one strand shown
# T1 sequence: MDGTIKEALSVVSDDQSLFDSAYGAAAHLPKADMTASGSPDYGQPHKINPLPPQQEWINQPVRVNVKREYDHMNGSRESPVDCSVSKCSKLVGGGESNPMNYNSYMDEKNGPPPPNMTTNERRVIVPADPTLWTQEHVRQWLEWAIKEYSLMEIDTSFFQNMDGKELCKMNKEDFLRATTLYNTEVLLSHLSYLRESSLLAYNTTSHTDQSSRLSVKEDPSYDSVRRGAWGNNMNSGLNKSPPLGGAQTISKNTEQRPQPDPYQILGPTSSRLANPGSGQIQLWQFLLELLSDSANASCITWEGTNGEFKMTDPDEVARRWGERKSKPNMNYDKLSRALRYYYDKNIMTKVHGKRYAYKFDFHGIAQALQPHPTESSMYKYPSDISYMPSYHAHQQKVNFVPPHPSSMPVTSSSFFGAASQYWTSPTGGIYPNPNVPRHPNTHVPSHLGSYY
# How it was run: (§1)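 GST fusions of human transcription factors were expressed in yeast and captured with glutathione beads. Once given DNA barcodes and pooled alongside a tag-only sample, they were incubated for 30 min at room temperature with 200 nmole of a random double-stranded 16-mer DNA library in Tris/NaCl/DTT/glycerol buffer, then washed, crosslinked (0.1% formaldehyde), proximity-ligated, PCR-amplified and sequenced on an Illumina NextSeq500. The binding signal of each hexamer is its read frequency for a factor divided by its frequency for the tag-only sample.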
# ELK1 = biological target: T2, ELK1 (Homo sapiens, UniProt P19419 1-428); conditions: protein: recombinant; tags: N-terminal GST; dsDNA, one strand shown
# T2 sequence: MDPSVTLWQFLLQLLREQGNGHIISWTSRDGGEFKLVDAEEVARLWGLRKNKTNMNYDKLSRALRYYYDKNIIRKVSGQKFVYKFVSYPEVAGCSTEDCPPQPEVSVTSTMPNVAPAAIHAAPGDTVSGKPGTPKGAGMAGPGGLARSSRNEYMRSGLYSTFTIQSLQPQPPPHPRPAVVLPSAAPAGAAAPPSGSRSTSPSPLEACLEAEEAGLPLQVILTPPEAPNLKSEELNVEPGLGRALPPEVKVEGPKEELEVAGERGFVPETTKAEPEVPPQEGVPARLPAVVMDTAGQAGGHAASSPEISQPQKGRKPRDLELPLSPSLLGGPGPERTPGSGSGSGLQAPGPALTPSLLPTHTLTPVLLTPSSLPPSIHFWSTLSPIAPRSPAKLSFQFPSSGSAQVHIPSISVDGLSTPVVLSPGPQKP
# How it was run: as §1
# GABPA = biological target: T3, GABPA (Homo sapiens, UniProt Q06546 1-454); conditions: protein: recombinant; tags: N-terminal GST; dsDNA, one strand shown
# T3 sequence: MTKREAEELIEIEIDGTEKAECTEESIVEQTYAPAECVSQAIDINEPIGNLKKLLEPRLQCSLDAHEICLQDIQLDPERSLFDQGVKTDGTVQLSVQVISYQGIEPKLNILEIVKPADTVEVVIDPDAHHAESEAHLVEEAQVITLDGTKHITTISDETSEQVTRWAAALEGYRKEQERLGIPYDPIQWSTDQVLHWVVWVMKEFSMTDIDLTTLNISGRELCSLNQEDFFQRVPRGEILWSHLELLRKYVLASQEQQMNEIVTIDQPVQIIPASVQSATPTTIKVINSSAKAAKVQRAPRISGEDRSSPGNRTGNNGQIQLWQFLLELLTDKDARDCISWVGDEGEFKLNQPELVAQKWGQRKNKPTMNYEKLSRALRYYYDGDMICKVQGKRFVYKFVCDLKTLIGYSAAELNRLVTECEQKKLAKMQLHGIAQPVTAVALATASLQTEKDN
# How it was run: as §1
# ERG = biological target: T4, ERG (Homo sapiens, UniProt P11308 1-479); conditions: protein: recombinant; tags: N-terminal GST; dsDNA, one strand shown
# T4 sequence: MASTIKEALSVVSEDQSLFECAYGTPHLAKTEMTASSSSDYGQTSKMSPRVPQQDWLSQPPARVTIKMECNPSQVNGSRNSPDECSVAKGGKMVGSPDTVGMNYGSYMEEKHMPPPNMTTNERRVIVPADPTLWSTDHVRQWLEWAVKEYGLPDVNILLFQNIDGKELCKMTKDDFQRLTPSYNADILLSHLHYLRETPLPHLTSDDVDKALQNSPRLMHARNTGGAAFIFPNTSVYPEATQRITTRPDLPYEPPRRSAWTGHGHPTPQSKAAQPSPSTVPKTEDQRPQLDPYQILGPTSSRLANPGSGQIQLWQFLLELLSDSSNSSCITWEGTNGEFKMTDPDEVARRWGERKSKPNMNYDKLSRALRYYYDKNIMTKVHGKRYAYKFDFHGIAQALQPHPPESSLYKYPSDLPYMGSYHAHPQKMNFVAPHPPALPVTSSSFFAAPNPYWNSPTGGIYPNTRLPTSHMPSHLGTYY
# How it was run: as §1
# ELF1 = ELF1 (Homo sapiens, UniProt P32519 1-619); conditions: protein: recombinant; tags: N-terminal GST; dsDNA, one strand shown
# How it was run: as §1
# EHF = biological target: T5, EHF (Homo sapiens, UniProt Q9NZC4 1-300); conditions: protein: recombinant; tags: N-terminal GST; dsDNA, one strand shown
# T5 sequence: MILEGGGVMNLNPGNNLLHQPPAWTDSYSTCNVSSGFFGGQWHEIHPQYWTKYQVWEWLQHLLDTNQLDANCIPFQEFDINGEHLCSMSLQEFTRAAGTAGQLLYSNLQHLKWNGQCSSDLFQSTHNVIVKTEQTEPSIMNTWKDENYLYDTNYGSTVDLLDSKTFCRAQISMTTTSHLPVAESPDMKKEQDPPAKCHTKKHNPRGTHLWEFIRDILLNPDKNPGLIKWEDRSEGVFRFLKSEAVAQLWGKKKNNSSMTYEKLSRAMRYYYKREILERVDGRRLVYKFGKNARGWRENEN
# How it was run: as §1
# SPI1 = SPI1 (Homo sapiens, UniProt P17947 1-270); conditions: protein: recombinant; tags: N-terminal GST; dsDNA, one strand shown
# How it was run: as §1
# SPIB = SPIB (Homo sapiens, UniProt Q01892 1-262); conditions: protein: recombinant; tags: N-terminal GST; dsDNA, one strand shown
# How it was run: as §1
# ELK3 = biological target: T6, ELK3 (Homo sapiens, UniProt P41970 1-407); conditions: protein: recombinant; tags: N-terminal GST; dsDNA, one strand shown
# T6 sequence: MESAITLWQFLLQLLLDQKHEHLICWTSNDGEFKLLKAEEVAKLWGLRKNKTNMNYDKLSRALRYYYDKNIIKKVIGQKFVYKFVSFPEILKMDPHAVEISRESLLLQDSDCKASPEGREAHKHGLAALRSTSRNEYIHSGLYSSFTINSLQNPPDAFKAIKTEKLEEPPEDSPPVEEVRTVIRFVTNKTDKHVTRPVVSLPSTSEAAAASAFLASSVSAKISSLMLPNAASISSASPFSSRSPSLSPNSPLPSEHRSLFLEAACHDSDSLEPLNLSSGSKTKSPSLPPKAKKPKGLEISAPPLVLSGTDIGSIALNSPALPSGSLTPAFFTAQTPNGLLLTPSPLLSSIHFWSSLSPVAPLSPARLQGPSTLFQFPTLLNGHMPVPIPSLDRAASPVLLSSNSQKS
# How it was run: as §1
# FEV = biological target: T7, FEV (Homo sapiens, UniProt Q99581 1-238); conditions: protein: recombinant; tags: N-terminal GST; dsDNA, one strand shown
# T7 sequence: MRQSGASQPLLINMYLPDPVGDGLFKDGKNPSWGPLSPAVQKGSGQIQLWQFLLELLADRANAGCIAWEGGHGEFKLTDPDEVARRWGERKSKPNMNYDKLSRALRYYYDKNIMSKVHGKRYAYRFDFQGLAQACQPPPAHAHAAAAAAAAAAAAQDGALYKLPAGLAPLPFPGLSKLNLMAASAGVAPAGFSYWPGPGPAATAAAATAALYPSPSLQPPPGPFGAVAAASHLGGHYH
# How it was run: as §1
# ETV5 = ETV5 (Homo sapiens, UniProt P41161 1-510); conditions: protein: recombinant; tags: N-terminal GST; dsDNA, one strand shown
# How it was run: as §1
# HSF1 = HSF1 (Homo sapiens, UniProt Q00613 1-529); conditions: protein: recombinant; tags: N-terminal GST; chain copies: 3; dsDNA, one strand shown
# How it was run: as §1
# SPIC = biological target: T8, SPIC (Homo sapiens, UniProt Q8N5J4 1-248); conditions: protein: recombinant; tags: N-terminal GST; dsDNA, one strand shown
# T8 sequence: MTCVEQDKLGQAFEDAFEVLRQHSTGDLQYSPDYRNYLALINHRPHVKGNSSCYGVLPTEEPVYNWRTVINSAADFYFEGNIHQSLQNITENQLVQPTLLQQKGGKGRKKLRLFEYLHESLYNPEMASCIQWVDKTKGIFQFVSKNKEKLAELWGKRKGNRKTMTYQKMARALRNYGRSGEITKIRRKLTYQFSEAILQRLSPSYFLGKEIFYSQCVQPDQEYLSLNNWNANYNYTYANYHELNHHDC
# How it was run: as §1
# ELF4 = ELF4 (Homo sapiens, UniProt Q99607 1-663); conditions: protein: recombinant; tags: N-terminal GST; dsDNA, one strand shown
# How it was run: as §1
# ELK4 = biological target: T9, ELK4 (Homo sapiens, UniProt P28324-2 1-405); conditions: protein: recombinant; tags: N-terminal GST; dsDNA, one strand shown
# T9 sequence: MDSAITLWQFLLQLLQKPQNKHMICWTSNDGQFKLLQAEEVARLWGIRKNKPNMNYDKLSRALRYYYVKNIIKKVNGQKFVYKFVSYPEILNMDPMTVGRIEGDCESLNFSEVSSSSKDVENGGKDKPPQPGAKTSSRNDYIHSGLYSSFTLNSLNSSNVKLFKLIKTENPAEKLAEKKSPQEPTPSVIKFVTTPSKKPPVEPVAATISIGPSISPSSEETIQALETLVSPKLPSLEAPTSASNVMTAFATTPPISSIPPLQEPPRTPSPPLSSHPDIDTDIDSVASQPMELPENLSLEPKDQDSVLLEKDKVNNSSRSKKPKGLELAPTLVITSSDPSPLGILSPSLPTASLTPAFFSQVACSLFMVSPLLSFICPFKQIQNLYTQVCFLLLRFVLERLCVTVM
# How it was run: as §1
# ETV2 = biological target: T10, ETV2 (Homo sapiens, UniProt O00321 1-342); conditions: protein: recombinant; tags: N-terminal GST; dsDNA, one strand shown
# T10 sequence: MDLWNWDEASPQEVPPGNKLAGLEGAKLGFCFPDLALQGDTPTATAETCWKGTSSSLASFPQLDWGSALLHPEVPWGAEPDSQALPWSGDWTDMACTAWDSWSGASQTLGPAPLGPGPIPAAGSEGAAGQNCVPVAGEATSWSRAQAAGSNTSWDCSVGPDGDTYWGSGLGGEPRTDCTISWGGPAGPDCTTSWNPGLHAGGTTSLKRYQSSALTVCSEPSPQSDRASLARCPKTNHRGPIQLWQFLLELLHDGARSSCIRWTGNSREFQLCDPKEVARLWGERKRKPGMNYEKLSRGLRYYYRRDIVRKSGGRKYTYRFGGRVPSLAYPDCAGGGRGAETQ
# How it was run: as §1
# ELF3 = biological target: T11, ELF3 (Homo sapiens, UniProt P78545 1-371); conditions: protein: recombinant; tags: N-terminal GST; dsDNA, one strand shown
# T11 sequence: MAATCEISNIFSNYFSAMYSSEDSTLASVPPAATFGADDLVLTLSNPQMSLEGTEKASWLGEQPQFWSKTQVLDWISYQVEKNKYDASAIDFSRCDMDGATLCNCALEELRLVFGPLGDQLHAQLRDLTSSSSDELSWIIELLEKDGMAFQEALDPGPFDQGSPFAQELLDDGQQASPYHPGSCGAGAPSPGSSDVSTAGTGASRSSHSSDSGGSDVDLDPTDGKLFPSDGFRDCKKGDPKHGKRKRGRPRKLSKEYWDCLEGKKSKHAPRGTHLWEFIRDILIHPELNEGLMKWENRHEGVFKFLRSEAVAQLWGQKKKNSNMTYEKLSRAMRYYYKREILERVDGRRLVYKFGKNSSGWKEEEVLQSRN
# How it was run: as §1
# CRX = CRX (Homo sapiens, UniProt O43186 1-299); conditions: protein: recombinant; tags: N-terminal GST; dsDNA, one strand shown
# How it was run: as §1
# ETV1 = ETV1 (Homo sapiens, UniProt P50549 1-477); conditions: protein: recombinant; tags: N-terminal GST; dsDNA, one strand shown
# How it was run: as §1
# Sequence of CRX (O43186 whole entry): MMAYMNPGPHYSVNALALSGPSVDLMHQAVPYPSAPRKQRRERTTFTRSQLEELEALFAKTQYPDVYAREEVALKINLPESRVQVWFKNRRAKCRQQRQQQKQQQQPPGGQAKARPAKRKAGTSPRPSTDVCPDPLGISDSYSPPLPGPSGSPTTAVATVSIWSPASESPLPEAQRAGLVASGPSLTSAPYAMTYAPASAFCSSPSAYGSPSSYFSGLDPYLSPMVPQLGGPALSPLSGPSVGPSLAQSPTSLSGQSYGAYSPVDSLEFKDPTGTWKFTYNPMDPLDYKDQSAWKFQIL
# Sequence of HSF1 (Q00613 whole entry): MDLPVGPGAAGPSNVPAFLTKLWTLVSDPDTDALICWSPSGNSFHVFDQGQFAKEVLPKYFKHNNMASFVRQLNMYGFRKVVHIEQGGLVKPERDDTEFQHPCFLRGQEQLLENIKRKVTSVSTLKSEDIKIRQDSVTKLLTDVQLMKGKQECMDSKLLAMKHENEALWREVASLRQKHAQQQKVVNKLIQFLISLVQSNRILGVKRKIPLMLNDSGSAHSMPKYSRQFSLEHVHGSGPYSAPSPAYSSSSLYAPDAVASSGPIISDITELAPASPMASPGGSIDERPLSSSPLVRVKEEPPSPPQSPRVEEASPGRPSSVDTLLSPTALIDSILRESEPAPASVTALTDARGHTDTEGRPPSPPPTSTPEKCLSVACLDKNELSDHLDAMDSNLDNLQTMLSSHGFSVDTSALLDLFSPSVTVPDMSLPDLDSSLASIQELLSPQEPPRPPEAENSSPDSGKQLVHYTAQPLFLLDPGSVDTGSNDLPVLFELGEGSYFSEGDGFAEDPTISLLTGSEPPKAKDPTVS
# Sequence of ETV5 (P41161 whole entry): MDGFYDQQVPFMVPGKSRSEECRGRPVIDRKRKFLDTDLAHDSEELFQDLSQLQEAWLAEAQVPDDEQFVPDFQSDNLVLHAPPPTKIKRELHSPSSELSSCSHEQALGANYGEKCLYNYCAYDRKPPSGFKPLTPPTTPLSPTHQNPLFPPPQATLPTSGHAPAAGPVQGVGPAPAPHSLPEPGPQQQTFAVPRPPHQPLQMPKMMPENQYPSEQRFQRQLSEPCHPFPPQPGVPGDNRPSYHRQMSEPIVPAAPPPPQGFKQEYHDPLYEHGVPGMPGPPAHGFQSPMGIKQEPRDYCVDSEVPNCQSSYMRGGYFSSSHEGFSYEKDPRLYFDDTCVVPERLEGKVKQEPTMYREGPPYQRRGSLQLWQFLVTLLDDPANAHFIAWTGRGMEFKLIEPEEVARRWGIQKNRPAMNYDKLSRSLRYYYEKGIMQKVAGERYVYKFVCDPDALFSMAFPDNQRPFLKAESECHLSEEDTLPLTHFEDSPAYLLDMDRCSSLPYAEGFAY
# Sequence of ELF4 (Q99607 whole entry): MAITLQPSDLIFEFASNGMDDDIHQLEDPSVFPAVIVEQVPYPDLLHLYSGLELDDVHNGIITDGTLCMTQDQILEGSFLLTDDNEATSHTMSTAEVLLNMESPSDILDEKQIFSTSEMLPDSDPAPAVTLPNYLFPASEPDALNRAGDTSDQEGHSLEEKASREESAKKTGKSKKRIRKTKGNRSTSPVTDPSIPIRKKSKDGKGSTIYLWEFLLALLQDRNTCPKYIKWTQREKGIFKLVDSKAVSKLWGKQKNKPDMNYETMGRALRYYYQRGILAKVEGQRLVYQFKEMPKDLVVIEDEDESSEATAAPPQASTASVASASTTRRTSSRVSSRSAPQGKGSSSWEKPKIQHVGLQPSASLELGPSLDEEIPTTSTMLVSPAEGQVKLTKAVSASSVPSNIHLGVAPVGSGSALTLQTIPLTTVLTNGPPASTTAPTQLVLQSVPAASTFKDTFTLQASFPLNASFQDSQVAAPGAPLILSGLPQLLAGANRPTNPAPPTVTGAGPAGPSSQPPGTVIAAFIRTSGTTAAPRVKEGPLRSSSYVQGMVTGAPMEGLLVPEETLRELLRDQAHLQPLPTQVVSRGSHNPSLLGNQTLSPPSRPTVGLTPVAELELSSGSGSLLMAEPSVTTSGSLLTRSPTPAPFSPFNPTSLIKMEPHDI
# Sequence of ETV1 (P50549 whole entry): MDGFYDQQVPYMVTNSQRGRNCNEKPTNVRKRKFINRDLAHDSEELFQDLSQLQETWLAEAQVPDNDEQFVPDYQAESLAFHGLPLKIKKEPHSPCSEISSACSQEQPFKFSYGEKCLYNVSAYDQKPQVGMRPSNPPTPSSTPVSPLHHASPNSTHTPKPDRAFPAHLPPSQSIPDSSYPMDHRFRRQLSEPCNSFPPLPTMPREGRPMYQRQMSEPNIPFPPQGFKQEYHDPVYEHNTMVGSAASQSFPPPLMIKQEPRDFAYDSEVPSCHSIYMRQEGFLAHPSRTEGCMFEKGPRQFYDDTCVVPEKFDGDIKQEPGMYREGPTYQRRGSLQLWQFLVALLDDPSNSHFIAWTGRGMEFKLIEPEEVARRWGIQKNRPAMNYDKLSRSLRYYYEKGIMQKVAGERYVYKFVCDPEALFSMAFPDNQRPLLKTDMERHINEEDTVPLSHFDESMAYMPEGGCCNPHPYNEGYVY
# Sequence of ELF1 (P32519 whole entry): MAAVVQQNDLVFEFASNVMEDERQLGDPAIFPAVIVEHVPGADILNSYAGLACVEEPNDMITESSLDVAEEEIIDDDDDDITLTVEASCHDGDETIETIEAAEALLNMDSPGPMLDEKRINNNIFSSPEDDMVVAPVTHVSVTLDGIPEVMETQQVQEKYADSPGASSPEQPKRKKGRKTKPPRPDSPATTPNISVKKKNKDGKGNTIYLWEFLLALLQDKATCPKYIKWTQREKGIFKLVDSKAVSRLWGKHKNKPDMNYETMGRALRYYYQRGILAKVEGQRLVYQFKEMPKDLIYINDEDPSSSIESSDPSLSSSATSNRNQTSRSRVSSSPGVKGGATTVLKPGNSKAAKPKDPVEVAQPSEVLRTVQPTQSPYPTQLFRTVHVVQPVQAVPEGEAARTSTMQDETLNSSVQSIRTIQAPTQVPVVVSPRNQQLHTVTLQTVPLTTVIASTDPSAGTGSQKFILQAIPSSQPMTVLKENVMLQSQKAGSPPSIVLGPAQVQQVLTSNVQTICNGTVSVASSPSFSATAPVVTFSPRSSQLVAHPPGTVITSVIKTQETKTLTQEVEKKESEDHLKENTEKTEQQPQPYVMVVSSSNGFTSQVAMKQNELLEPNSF
# Sequence of SPIB (Q01892 whole entry): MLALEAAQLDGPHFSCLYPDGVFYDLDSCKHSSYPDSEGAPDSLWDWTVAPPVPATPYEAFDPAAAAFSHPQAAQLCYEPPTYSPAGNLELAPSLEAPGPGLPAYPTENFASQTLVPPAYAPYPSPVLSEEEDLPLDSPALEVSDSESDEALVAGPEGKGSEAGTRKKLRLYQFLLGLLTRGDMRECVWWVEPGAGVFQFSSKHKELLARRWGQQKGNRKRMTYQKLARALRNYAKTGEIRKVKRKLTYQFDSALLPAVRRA
sequence,measurement,setting,value
TCTGGC,binding signal,FLI1,"1.36 fold enrichment (6-mer frequency, TF over GST control)"
same,binding signal,ELK1,"1.26 fold enrichment (6-mer frequency, TF over GST control)"
same,binding signal,GABPA,"1.29 fold enrichment (6-mer frequency, TF over GST control)"
same,binding signal,ERG,"1.27 fold enrichment (6-mer frequency, TF over GST control)"
same,binding signal,ELF1,"1.14 fold enrichment (6-mer frequency, TF over GST control)"
same,binding signal,EHF,"1.22 fold enrichment (6-mer frequency, TF over GST control)"
same,binding signal,SPI1,"1.25 fold enrichment (6-mer frequency, TF over GST control)"
same,binding signal,SPIB,"1.09 fold enrichment (6-mer frequency, TF over GST control)"
same,binding signal,ELK3,"1.18 fold enrichment (6-mer frequency, TF over GST control)"
same,binding signal,FEV,"1.16 fold enrichment (6-mer frequency, TF over GST control)"
same,binding signal,ETV5,"1.11 fold enrichment (6-mer frequency, TF over GST control)"
same,binding signal,HSF1,"1.89 fold enrichment (6-mer frequency, TF over GST control)"
same,binding signal,SPIC,"1.38 fold enrichment (6-mer frequency, TF over GST control)"
same,binding signal,ELF4,"1.4 fold enrichment (6-mer frequency, TF over GST control)"
same,binding signal,ELK4,"1.44 fold enrichment (6-mer frequency, TF over GST control)"
same,binding signal,ETV2,"1.28 fold enrichment (6-mer frequency, TF over GST control)"
same,binding signal,ELF3,"1.03 fold enrichment (6-mer frequency, TF over GST control)"
same,binding signal,CRX,"1.31 fold enrichment (6-mer frequency, TF over GST control)"
same,binding signal,ETV1,"1.24 fold enrichment (6-mer frequency, TF over GST control)"

# Reference: paper PMC7862700, “An all-to-all approach to the identification of sequence-specific readers for epigenetic DNA modifications on cytosine”
